Compounds with a hit are over-represented: about 19% of the library has one in this group of screens.
TDP1 block: TDP1 (human) enzyme inhibition. Potency, µM (titrated, usually from 130 µM), for inactives: at the top dose activity change, negative = inhibition, usual class: inhibitors. recombinant TDP1, AlphaScreen DNA substrate cleavage. 0.28% of 350,000 active. Q9NUW8; note: potency is the fitted concentration of half-maximal effect; nearly all actives have a fitted effect of over 40% in size
Target sequence (Q9NUW8 whole entry, looked up): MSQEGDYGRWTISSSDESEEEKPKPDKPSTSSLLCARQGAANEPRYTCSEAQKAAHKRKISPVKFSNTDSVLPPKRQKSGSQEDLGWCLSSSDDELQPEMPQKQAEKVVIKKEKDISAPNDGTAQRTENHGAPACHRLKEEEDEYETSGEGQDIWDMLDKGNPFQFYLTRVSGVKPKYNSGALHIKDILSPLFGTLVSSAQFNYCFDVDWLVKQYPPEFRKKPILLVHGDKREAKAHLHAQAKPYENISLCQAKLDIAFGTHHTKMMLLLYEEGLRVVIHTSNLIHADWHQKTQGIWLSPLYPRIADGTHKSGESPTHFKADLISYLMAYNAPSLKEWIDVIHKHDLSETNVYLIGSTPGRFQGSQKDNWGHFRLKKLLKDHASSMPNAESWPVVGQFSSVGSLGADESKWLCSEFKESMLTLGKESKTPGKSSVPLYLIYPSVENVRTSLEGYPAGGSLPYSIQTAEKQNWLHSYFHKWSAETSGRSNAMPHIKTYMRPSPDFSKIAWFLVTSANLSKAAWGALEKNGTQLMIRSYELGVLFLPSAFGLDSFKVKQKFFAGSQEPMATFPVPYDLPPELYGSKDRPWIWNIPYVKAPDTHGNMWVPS
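Compounds were preincubated with Tdp1 (1 nM final) for 15 min at room temperature before substrate (15 nM final) started a 5 min reaction; beads (10 ug/ml final) were then added for 10 min before AlphaScreen detection.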
DT40 TDP1 no CPT: qHTS for Inhibitors of human tyrosyl-DNA phosphodiesterase 1 (TDP1): qHTS in cells in absence of CPT; DT40 Tdp1-/- hTDP1 cells, no CPT, ATP luminescence, 48 h; Potency, µM (highest dose often 46.2 µM), without a hit: at the highest dose activity change, negative = growth inhibition, usual class: inhibitors; 15% of 420,000 active; AID 686978, 2013; note: potency is the fitted concentration of half-maximal effect; nearly all actives have a fitted effect of over 55% in size
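DT40 Tdp1-/-;hTDP1 cells, no CPT (DMSO vehicle only), 400 cells/well; compounds pin-transferred; ≥48 hr, 37 °C; CellTiter-Glo 30 min RT dark, luminescence read.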
IL1B secr inh: inflammasome signaling inhibition, IL-1 beta readout; THP-1 LPS/ATP IL-1B secretion, AlphaLISA, 16 h; hits give low values; AID 743279; activity change, % at 57.5 µM; 4.7% of 360,000 active; in the data active = activity change below about -50%; inconclusive = mostly about -30% to -49%
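Secreted IL-1B measured by AlphaLISA bead assay after 16 h compound exposure of THP-1 cells; compounds (final up to 57.5 uM) added 1 h before LPS (250 ng/mL) and ATP (1.25 mM) stimulation; lower signal means less secretion.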
ELG1 repair inh: ELG1-dependent DNA repair inhibition; HEK293T ELG1-luciferase reporter, luminescence, 16 h; DNA damage induced by 5-fluorouridine; Potency, µM (doses to about 46.1 µM), inactives show top-dose activity change, negative = inhibition, actives largely listed as inhibitors; 2.3% of 330,000 active; note: potency is the fitted concentration of half-maximal effect; nearly all actives have a fitted effect of over 55% in size
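HEK293T cells expressing luciferase-tagged ELG1 (2,000/well) received 5-Fluorouridine plus compound or DMSO for 16 hr at 37 °C. Luciferase was read by ONE-Glo luminescence after 30 min at room temperature.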
DT40 TDP1 CPT: growth inhibition of DT40 Tdp1-/-;hTDP1 cells with camptothecin (screen for TDP1 inhibitors). Potency, µM (top dose mostly 46.2 µM), inactives show top-dose activity change, negative = growth inhibition, hits mostly inhibitors. AID 686979. 12% of 420,000 active. chicken DT40 Tdp1-/-;hTDP1 cells + 20 nM CPT, ATP luminescence, 48 h; note: potency is the fitted concentration of half-maximal effect; nearly all actives have a fitted effect of over 55% in size
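Chicken DT40 Tdp1-/- cells complemented with human TDP1, 400 cells/well, exposed to compounds plus 20 nM camptothecin for at least 48 h at 37 C; viability read as ATP content by CellTiter-Glo luminescence.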
Giardia kill: Giardia lamblia killing; Giardia lamblia trophozoite viability; activity change, % at 7.66 µM, hits read low; 0.15% of 340,000 active; AID 540267; in the data active = activity change below about -80%; inconclusive = between about -30% and that limit;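 note: parasites exposed to compound for two days anaerobically before the ATP read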
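Luminescence from cellular ATP indicates surviving trophozoites (100 cells/well) following 48 hrs anaerobic compound treatment at 37 deg C; signal develops 15-30 min at room temperature.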
The depositor's hits bear a star; ? = inconclusive; . = no result shown; ! = not active in a repeat; [ ] = another dose, or the depositor's remark. Unless noted, calls come from the whole dose curve; as a rule, active = well fitted curve in the direction sought with a large enough effect; inconclusive = small, poorly fitted or top-dose-only effect, or another doubt; inactive = no such curve, though single readings can be large; an effect the other way counts as inactive or inconclusive. % is set by controls: 0 for no effect and ±100 for the full control effect.

SMILES | TDP1 block | DT40 TDP1 no CPT | IL1B secr inh | ELG1 repair inh | DT40 TDP1 CPT | Giardia kill
Cc1cc(C)cc(OCC(=O)N2CCC(c3nc4ccccc4o3)CC2)c1 | 3.6% | 16.4µM* | . | . | ? | .
Cc1ccc(CNC(=O)c2cc3c(-c4ccc(Cl)cc4)nn(C)c3s2)o1 | 5.2% | ? | ? | 16.4µM* | ? | -13.1
CCC(C(=O)NC(C)(C)C)n1c(C(c2ccccc2)c2ccccc2)nc2ccccc21 (stereo not given) | . | ? | -2.7 | . | 18.4µM* | .
Cc1ccc(NC(=O)c2ccc(N3C(=O)C4CC=C(Cl)CC4C3=O)cc2)cc1 (stereo not given) | 1.0% | 16.4µM* | 8.5 | 6.3% | ? | -9.7
COc1ccc(NS(=O)(=O)c2c(C)cc(C)cc2C)cc1 | 7.0% | ? | -7.3 | ? | ? | 3.4
CC(=O)Oc1ccc(C2=Cc3ccc(OC(C)=O)cc3OC2C)cc1 (stereo not given) | . | 11.6µM* | 9.2 | . | 18.4µM* | 7.6
Cc1cc(Cl)ccc1C(=O)C1CCCN(C(=O)c2cnsn2)C1 (stereo not given) | 5.1% | ? | 35.7 | ? | ? | 2.5
COc1ccccc1C(=O)N1CCCCC1CCN1CCOCC1 (stereo not given) | 7.0% | 0.6% | . | . | -18.5% | .
CCCCCCCCCCCCCCOc1ccc(C(=O)O)o1 | 39.8µM* | . | . | . | . | .
COc1ccc(-c2noc(CN(C(=O)c3c(-c4ccccc4Cl)noc3C)C(C)C)n2)cc1 | 0.0% | 23.1µM* | -5.4 | ? | 16.4µM* | -5.1
Cc1cc(OC(=O)c2cc(Cl)ccc2Cl)c([N+](=O)[O-])c(=O)[nH]1 | . | 8.7% | 9.9 | 3.8% | 4.9% | 7.8
COc1ccc(-c2cn[nH]c2-c2ccc(OCc3ccc([N+](=O)[O-])cc3)cc2O)cc1OC | . | 20.6µM* | ? | ? | ? | -14.8
CC(C)(C)c1cc(S(=O)(=O)CCc2ccccn2)cc(C(C)(C)C)c1F | 2.5% | 14.6µM* | -87.6* | -8.2% | 13µM* | -25.3
Cc1ccc(S(=O)(=O)NCCC(=O)N2CCN(Cc3ccccc3)CC2)cc1 | 5.7% | -25.2% | -3.8 | -2.7% | -4.8% | 1.9
Cc1ccc(S(=O)(=O)N(C)c2ccc(OCC(=O)Nc3cccc(-n4cnnn4)c3C)cc2)cc1 | 7.0% | ? | 12.7 | 23.1µM* | ? | 5.5
Cc1cc(C)c(OCC(=O)OCC(=O)N(C)C2CCS(=O)(=O)C2)c(C)c1 (stereo not given) | 0.3% | -3.0% | 8.8 | -0.1% | -0.2% | -1.3
COCCNC(=O)CSCc1cc(C)cc(C)c1 | -4.6% | 3.8% | -0.6 | 12.3% | 12.0% | 4.8
CC1Sc2ccc(S(=O)(=O)NCCc3ccccc3)cc2NC1=O (stereo not given) | 2.3% | 23.1µM* | -2.1 | 16.4% | 20.6µM* | ?
COc1ccc(O)c(/C=N/NC(=S)Nc2cccnc2)c1 | 2.7% | 18.4µM* | 144.1 | ? | ? | 5.6
CCc1nnc(NC(=O)CCN(c2cc(C)cc(C)c2)S(=O)(=O)c2ccc(Cl)cc2)s1 | 0.0% | 18.4µM* | 89.3 | -17.5% | ? | 16.0
CCCCN(C(=O)c1cccc(-n2cccc2)c1)c1c(N)n(CCC)c(=O)[nH]c1=O | 50.1µM* | 4.4% | -0.9 | 18.9% | 4.5% | 0.2
O=C(N/N=C/c1coc2ccc(Cl)cc2c1=O)c1ccncc1 | 6.2% | ? | -7.4 | 16.4µM* | ? | 12.4
Cc1ccccc1NC(=O)CSc1nc(=O)n(CCN2CCOCC2)c2c1CCC2 | 2.6% | 13.8% | . | . | 22.0% | .
CC(C)c1ccc(NC(=O)C(Cc2ccccc2)NS(=O)(=O)c2ccc3c(c2)CCC(=O)N3)cc1 (stereo not given) | 5.8% | ? | . | . | -26.8% | .
COc1ccc(S(=O)(=O)N2C[C@H]3CON(C)[C@H]3C[C@H]2c2ccc(-c3cc4ccccc4o3)cc2)cc1 | . | ? | -11.6 | . | ? | .
SMILES | TDP1 block | DT40 TDP1 no CPT | IL1B secr inh | ELG1 repair inh | DT40 TDP1 CPT | Giardia kill
O=C(Nc1ccccc1C(=O)OCC(=O)c1c[nH]c2ccccc12)c1ccco1 | 8.1% | ? | -1.5 | ? | 8.2µM* | 6.3
Cn1c(-c2sc(=S)n(-c3ccccc3)c2N)nc2ccccc21 | 3.1% | -18.5% | 41.8 | 13.2% | -3.4% | 12.0
CCOC(=O)c1scc(-c2ccc(C)cc2)c1S(=O)(=O)N1CCN(c2ccccc2F)CC1 | 0.6% | 18.4µM* | . | . | 14.6µM* | .
CCOC(=O)C1=CCN(S(=O)(=O)c2ccccc2Br)C1c1ccccc1 (stereo not given) | . | ? | 49.4 | . | ? | .
Cc1ccc(-c2nc(C)c(CCNC(=O)c3cccs3)s2)cc1 | 1.1% | . | . | . | . | .
COc1ccc(CCn2c(C)nc3c(c(=O)c4ccccc4n3C)c2=O)cc1 | 5.5% | 5.8µM* | -18.2 | ? | ? | 27.0
CCOC(=O)/C(=C/C1=CC(=C/N(C)C)/C(=O)O1)C(C)=O | 1.3% | -7.7% | . | -2.3% | 8.6% | 0.8
Cc1nc(N2CCN(C(c3ccccc3)c3ccccc3)CC2)nc2c1C(=O)CCC2 | 1.9% | . | . | 0.0% | . | .
CCCCCC(=O)NNC(=O)c1c(O)c2ccccc2n(CC)c1=O | 2.8% | ? | -3.3 | 4.8% | ? | 6.2
COC(=O)N/N=C/c1c(C)c(C(=O)c2ccc(F)cc2)n2ccccc12 | 0.6% | ? | 4.3 | 23.1µM* | ? | -7.8
Cc1ccc(-c2ccc(/C=N/N3C(=O)C4C5C=CC(CC5)C4C3=O)o2)c([N+](=O)[O-])c1 (stereo not given) | 9.3% | ? | -24.2 | ? | 18.4µM* | -101.9*
N=c1ccn(Cc2ccccc2Cl)cc1 | 0.0% | 4.61µM* | -5.7 | -15.9% | 5.17µM* | 10.6
CC(C)NC(=O)C1(C)CCN1Cc1ccc(-c2ccccc2)cc1 (stereo not given) | . | 8.2µM* | -8.1 | . | 11.6µM* | .
COC(=O)C1Cc2c([nH]c3ccccc23)CN1C(C)=O (stereo not given) | . | -16.5% | 1.2 | 1.2% | 1.0% | -1.4
COc1ccc(C(=O)c2cn(CC(=O)Nc3cc(C)ccc3C)c3nc(C)ccc3c2=O)cc1 | -1.1% | -12.4% | . | . | -5.3% | .
Cc1c(-c2nnc(SCC(=O)Nc3ccc(Cl)cc3)o2)nnn1-c1ccc(F)cc1 | -0.6% | -29.9% | . | . | ? | .
O=C(NCCc1ccccc1)c1ccc(=O)oc1 | 0.0% | -13.8% | -7.5 | 17.2% | -15.3% | -15.5
COc1ccc(C2Nc3cc(OC)ccc3-n3cccc32)cc1 (stereo not given) | . | 23.1µM* | ? | -17.6% | 23.1µM* | -18.2
Cc1ccc(NC(=O)C23CCC(C)(C(=O)[C@H]2Br)C3(C)C)cc1 (stereo not given in full) | . | -23.5% | -2.2 | ? | -9.6% | -8.2
CCOc1ccc(N(C)S(=O)(=O)c2cc(-c3cc(C)no3)ccc2OC)cc1 | 2.2% | 14.6µM* | -10.3 | -14.0% | 23.1µM* | 21.1
Cc1nonc1OCCN1CCN(c2ccccc2[N+](=O)[O-])CC1 | 5.0% | ? | 0.0 | 16.9% | -8.5% | 0.1

Screening results from PubChem.
